Sampled rows, rich in hits. Any-hit rate of the full collection: about 4.2%.
DAX1 StAR inh: blocks DAX1 repression of SF-1 activated StAR promoter; 370,000 compounds, 1.1% hits; inhibition, % at 6.8 µM; HEK293T StAR-luciferase reporter, SF-1/DAX-1 repression relief;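 active = inhibition above the mean over all tested compounds plus 3 SD, cut at about 3.6% in these data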;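 note: 0% = DAX-1 cells with DMSO and 100% = cells lacking DAX-1 with DMSO; higher inhibition means more luminescence from relief of DAX-1 repression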
SMARCA2 act: SMARCA2 function activation, primary screen; MG213 cells, MMTV-luciferase reporter, dexamethasone, overnight; activation, % at 9.1 µM; 370,000 compounds, 1% hits; AID 652017; in the data active = activation above about 7.8%;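 note: 0% = vehicle wells and 100% = reference activator wells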
hgDAF-12 ag: hgDAF-12 agonism, primary luciferase screen; HEK293 GAL4-hgDAF12 UAS-luciferase reporter, agonist luminescence; normalized to butyrate control; activation, % at 6.8 µM; 370,000 compounds, 1.8% hits; AID 687014;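 active = activation above a cutoff set at the mean of all screened compounds plus 3 SD, cut at about 10% in these data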;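 note: 0% = DMSO wells and 100% = sodium butyrate wells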
ssDAF-12 act: activators of S. stercoralis DAF-12 nuclear receptor | HEK293 ssDAF-12/GRIP1 lit1-tk-luc reporter, luminescence; % of 3 µM dafachronic acid response | activation, % at 6.8 µM | 370,000 compounds, 1% hits | AID 652126;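 active = activation above the mean over all tested compounds plus 3 SD, cut at about 0.9% in these data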;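 note: 0% = DMSO-only wells and 100% = 3 µM delta7-dafachronic acid wells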
hcDAF-12 act: activates DAF-12 receptor from parasite H. contortus; HEK293 hcDAF-12 lit1-tk-luc reporter, luminescence; 0% DMSO, 100% Δ7-dafachronic acid; activation, % at 6.8 µM; 370,000 compounds, 1.4% hits;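 active = activation above the mean of all tested compounds plus 3 SD, cut at about 5.5% in these data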;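 note: 100% = response to 3 µM Δ7-dafachronic acid high control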
SMARCA2 conf: confirmation of SMARCA2 (BRM) function activators; shares compounds with SMARCA2 act; MG213 cells, MMTV-luciferase with dexamethasone, luminescence, overnight; MG213 cells expressing E1A, Rb sequestered; DMSO wells 0%, reference activator 100%; activation, % at 9.1 µM; 3,500 compounds, 30% hits;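 active = activation above its plate's cutoff, the mean activation of tested wells plus 3 SD, cut at about 7.9% in these data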
VP16 Luc act: activates GAL4-VP16 luciferase, flagging SMARCA2 activator hits; AID 686939; activation, % at 9.1 µM; 3,500 compounds, 41% hits; HEK293 GAL4-VP16 pG5luc reporter, luciferase luminescence; scaled: DMSO wells 0%, SAHA wells 100%; shares compounds with SMARCA2 act;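 active = activation above the solvent-only control well mean plus 3 SD, averaged across control plates, cut at about 5.2% in these data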
Active calls of the source: *; nt = no result given.

SMILES	DAX1 StAR inh	SMARCA2 act	hgDAF-12 ag	ssDAF-12 act	hcDAF-12 act	SMARCA2 conf	VP16 Luc act
NC(=O)c1ccc(NC(=O)c2ccc(CN3CCOCC3)cc2)cc1	1	-5	-1	-2	-1	nt	nt
COC(=O)[C@]12C[C@H](CC(=O)NCC34CC5CC(CC(C5)C3)C4)C(=O)N(Cc3ccc4c(c3)OCO4)C1=C[C@H](C(C)C)O[C@@H]2C1CC1	-2	-3	-2	0	-3	nt	nt
Cn1c(=O)c2cc(S(=O)(=O)NC(C(=O)Nc3cccnc3)c3ccccc3)ccc2n(C)c1=O (stereo unspecified)	0	10*	1	-1	2	0	-2
COc1ccc(-c2nnc(SCC(=O)c3ccc(C)o3)o2)cc1	0	-2	0	-1	0	nt	nt
COc1cccc(-c2csc(NC(=O)Nc3ccccc3)n2)c1	-1	-4	-4	-2	-4	nt	nt
O=C(Nc1ccc2nccnc2c1)Nc1ccccc1Cl	0	8.9*	11*	-2	-1	1	6.8*
Oc1ccc(CNc2ccccc2Br)c2cccnc12	nt	nt	-5	-2	-2	nt	nt
CSc1ccc(CNC(=O)C2CCC(=O)N(CC3CCCCC3)C2)cc1 (stereo unspecified)	0	1	-4	-2	0	nt	nt
CC1(C)Cc2c(sc(NC(=O)COc3cccc4ccccc34)c2C#N)C(C)(C)N1	0	54*	-2	-2	-1	41*	2
CC1=CC2=NC(=O)/C(=C\c3cc(C)n(-c4cccc(Cl)c4)c3C)C(=N)N2O1	-1	9.1*	-3	-1	1	-4	2
COC(=O)[C@]12C[C@H](CC(=O)N3CCN(C(=O)C4CC4)CC3)C(=O)N(Cc3ccc4c(c3)OCO4)C1=C[C@H](COCc1ccccc1)O[C@@H]2C	-1	-6	0	-1	-2	nt	nt
Nc1cc2c(cc1Cl)-c1ccc(Cl)cc1C2	0	0	9	0	2	nt	nt
c1ccc(-c2nc3ccccc3nc2-c2ccc(CN3CCC(c4nc5ccccc5[nH]4)CC3)cc2)cc1	-1	8.7*	-2	-1	2	0	2
COC(=O)[C@]12CCCCC=C1N(Cc1ccc3c(c1)OCO3)C(=O)[C@H](CC(=O)N1CCCCC1)C2	-2	-4	-2	-2	-1	nt	nt
Cc1[nH]ccc2cc3nc4ccccc4c3cc12	-2	18*	3	1	5.7*	76*	1
Cc1nnc2c(N(C)S(=O)(=O)c3ccccc3)nc3ccccc3n12	1	8.2*	0	-2	-1	9.0*	3
COc1ccc(C(=O)C2(C(=O)NCc3ccccc3)CC(c3ccccc3C(F)(F)F)=NO2)cc1 (stereo unspecified)	0	-4	-1	-1	-1	nt	nt
CCn1nc(C)c(CNC(=O)Nc2ccc3c(c2)OCO3)c1C	2	9.3*	3	-1	2	1	3
COc1ccc(Nc2nc(C)c(-c3ccccc3)s2)cc1	1	11*	8	0	6.2*	4	5.9*
COCCCNC(=O)C[C@H]1C[C@@]2(C(=O)OC)C(=C[C@H](C(C)C)O[C@@H]2C2CC2)N(Cc2ccc3c(c2)OCO3)C1=O	-1	0	-2	-1	-1	nt	nt
CCOC(=O)C1CN(S(C)(=O)=O)c2cc(CC(=O)OC)ccc2O1 (stereo unspecified)	0	8.2*	5	-1	0	-1	1
O=C(c1ccccc1)n1ccc2ccc(-c3ccc4ccn(C(=O)c5ccccc5)c4c3)cc21	0	0	1	0	2	nt	nt
CC(=O)Nc1ccc(NC(=O)CSc2nnc(-c3cccs3)o2)cc1	-4	-6	0	-1	1	nt	nt
O=C(NCc1ccccc1)[C@@H]1CCCN1C(=O)[C@H]1CCCN1C(=O)c1cccc2ccccc12	-1	-6	-2	-1	2	nt	nt
Cc1ccc(C(=O)Nc2ccc3c(c2)OCCO3)cc1	1	2	9	0	1	nt	nt
SMILES	DAX1 StAR inh	SMARCA2 act	hgDAF-12 ag	ssDAF-12 act	hcDAF-12 act	SMARCA2 conf	VP16 Luc act
CC1(C)Cc2c(sc(NC(=O)c3ccc4ncsc4c3)c2C(N)=O)C(C)(C)N1	1	8.5*	5	-2	3	13*	8.0*
Nc1[nH]c(C(=O)c2ccc(Br)cc2)c(-c2ccc(Br)cc2)c1C(=O)N1CCCCC1	nt	nt	2	-1	-2	nt	nt
COc1ccc(CCNC(=O)c2ccc(CN3CCOCC3)cc2)cc1	0	2	1	-2	-2	nt	nt
CC(=O)c1cccc(-c2ccnc3c2CC(C(=O)NCc2ccc(N4CCN(C)CC4)cc2)O3)c1 (stereo unspecified)	1	8.7*	-1	-1	0	3	5
CCOC(=O)/C=C(\C)N1N=C(c2ccccc2)CC1c1ccccc1 (stereo unspecified)	2	8.3*	10	0	6.7*	3	9.2*
Oc1ccc(-c2nc3ccccc3s2)c(O)c1	3	14*	8	0	1	6	10*
CCOC(=O)c1ccc2[nH]c3c(c2c1)CCCC3	1	13*	6	-1	0	7	8.9*
CCCc1cc(C(=O)NC2CCCC2)no1	1	2	5	0	2	nt	nt
O=C(OCc1cc(=O)n2ccsc2n1)c1ccc(O)cc1O	1	0	9	-1	1	nt	nt
COC(=O)c1ccc(COc2ccccc2/C=C(\C#N)C(=O)Nc2ccc(C)cc2)cc1	3.9*	8.2*	11*	-1	3	-3	14*
Cc1cc(C)n2nc(C(=O)Nc3ccc4c(c3)OCO4)nc2n1	2	2	2	-1	0	nt	nt
COc1ccc(NC(=O)CN2C(=O)c3cccc4cccc2c34)c(OC)c1	0	0	-1	-1	-2	nt	nt
CCN(CC)CCn1c2ccccc2c2cnc(N)c(C#N)c21	3.9*	47*	8	0	3	71*	-2
CCC(=O)N1C(Cc2ccccc2)COC1(C)C (stereo unspecified)	0	8.9*	1	-1	-2	-3	1
COc1ccc(C2CC(=O)c3ccccc3O2)cc1 (stereo unspecified)	1	8.6*	5	0	1	8	3
O=C(CC1NC2CCCCC2NC1=O)Nc1ccc2c(c1)OCO2 (stereo unspecified)	0	11*	2	-2	-1	-1	0
CC1(C)CC(=O)C=C(Nc2ccccc2NC(=O)c2cc(Cl)ccc2F)C1	-1	9.2*	2	-1	1	7	-1
O=C(Nc1ccc(CN2CCOCC2)cc1)c1cccs1	1	8.5*	6	0	3	6	5
COC(=O)c1c(C)[nH]c(C(=O)/C=C/c2ccccc2F)c1C	1	15*	5	0	3	9.1*	9.7*
COc1ccccc1NC(=O)Nc1ccc(S(=O)(=O)Nc2onc(C)c2C)cc1	2	8.2*	0	-2	1	-1	0
COc1cc(-c2cc(NC=O)c3ncc(-c4ccc(C(C)=O)cc4)n3c2)ccc1O	-1	14*	11*	-1	-3	21*	5

Compound activity: PubChem, The Scripps Research Institute Molecular Screening Center
